Among all 350,000 compounds or so, about 31,000 (8.9%) were called active. Another 15% or so got no clear call; they are omitted. The full list was thinned out, with actives kept by preference. A number with no mark means an inactive call. Calls follow the shape of the dose curve; as a rule, active = well fitted inhibition curve with a large enough effect; inconclusive = small, poorly fitted or top-dose-only effect; inactive = no such curve, though single readings can be large or run the other way.
What follows are molecules tested against Histone-lysine N-methyltransferase EHMT2 (Homo sapiens) (UniProt Q96KQ7) (assay: qHTS Assay for Inhibitors of Histone Lysine Methyltransferase G9a). Conditions: G9a H3K9 monomethylation, AlphaScreen, 2 h; series mostly up to 59 µM; activity, negative = inhibition: at the top concentration.
Outline: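 AlphaScreen detection with an anti-monomethyl H3K9 antibody quantified product after a 2 h room-temperature reaction containing 500 nM biotinylated H3K9 peptide, 20 µM SAM and 20 nM enzyme, which had been preincubated 15 min with compound.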
% is scaled to controls: 0 for no effect and ±100 for the full control effect; potency is read from the fitted curve at half-maximal effect.
Also: nearly all actives have a fitted effect of over 75% in size.

Sequence of Histone-lysine N-methyltransferase EHMT2 (Homo sapiens) (Q96KQ7 913-1193 limits assumed): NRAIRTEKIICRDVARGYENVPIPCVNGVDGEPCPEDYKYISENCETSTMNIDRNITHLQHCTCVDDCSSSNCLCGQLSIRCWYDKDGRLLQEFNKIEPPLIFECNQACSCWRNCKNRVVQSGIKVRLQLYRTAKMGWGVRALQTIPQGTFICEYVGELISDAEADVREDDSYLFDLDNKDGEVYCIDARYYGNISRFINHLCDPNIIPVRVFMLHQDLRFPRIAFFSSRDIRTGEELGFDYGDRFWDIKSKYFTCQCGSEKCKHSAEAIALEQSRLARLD

Row | Structure (SMILES) | Potency | activity, negative = inhibition
1 | O=C(Cc1ccc(S(=O)(=O)N2CCOCC2)s1)NCCOc1ccccc1F | – | -25.9% [at 12.7 µM]
2 | O=C(c1ccccn1)c1ncc(C(F)(F)F)cc1Cl | – | 22.6% [at 102 µM]
3 | CCc1ccc(NC(=O)C(=O)NNC(=O)c2cccs2)cc1 | – | 18.7% [at 102 µM]
4 | Cc1cccc(NC(=O)c2ccc3nsnc3c2)c1C | – | 2.23% [at 102 µM]
5 | O=C(CC1N=C2c3ccccc3N=C(SCc3ccc(F)cc3)N2C1=O)NCc1cccs1 (centres undefined) | – | 3.62%
6 | COc1ccc(-c2nc3ccccc3s2)cc1NC(=O)COc1ccccc1C | – | 6.94%
7 | CCCCn1c(N)c(N(CCC(C)C)C(=O)COC(=O)c2ccc(CC)cc2)c(=O)[nH]c1=O | – | -39.5% [at 102 µM]
8 | Cc1ccc2c(CN3CCN(S(=O)(=O)c4ccccc4C(F)(F)F)CC3)cc(=O)oc2c1 | – | -13.1% [at 12.7 µM]
9 | O=C(NCCCNCc1ccccc1)c1ccc(/C=N/O)nc1 | 14.1 µM (active) | –
10 | COc1ccccc1CNC(=O)c1ccc(-n2c(C)cc3c2CCCC3)cc1 | – | -4.16%
11 | CC(=O)Nc1ccc(Nc2cc(C)nc(Nc3ccc(NC(C)=O)cc3)n2)cc1 | – | -6.09% [at 2.33 µM]
12 | CCc1ccccc1NS(=O)(=O)c1ccc2nc(-c3ccccc3)[nH]c2c1 | – | 1.79%
13 | CC(C)Cn1c(N)c(C(=O)NCc2cccs2)c2nc3ccccc3nc21 | – | 93.7%
14 | CCc1nc2ccc(C(=O)N3CCN(c4cc(Cl)ccc4C)CC3)cc2nc1CC | – | 9.41%
15 | Cc1ccc(CNS(=O)(=O)CCNC(=O)c2ccccc2)cc1 | – | 0.106% [at 102 µM]
16 | CCOC(=O)c1scc(-c2ccc(C)cc2)c1S(=O)(=O)Nc1cc(C)ccc1C | – | -5.5%
17 | O=C(NCC(=O)N1CCCCCCC1)c1ccccc1Cl | – | 8.52% [at 12.7 µM]
18 | COc1ccc(-c2cc(C(=O)N(C)CC(=O)Nc3ccccc3Cl)c3ccccc3n2)cc1OC | – | -0.839% [at 102 µM]
19 | Cc1ccccc1N1CCN(C2CCCN(C(=O)c3cn4c(C)cccc4n3)C2)CC1 (centres undefined) | – | 9.34% [at 0.501 µM]
20 | O=C(NCCCc1ccccc1)c1ccc2c(c1)sc1nc(-c3ccc(F)cc3)cn12 | – | -17.8%
21 | CC1(C)CC(=O)C=C(c2ccc(Cl)c(C(F)(F)F)c2)C1 | – | -9.47% [at 0.501 µM]
22 | COc1ccc(C(=O)Nc2ccc(F)cc2F)cc1 | – | 29.4% [at 12.7 µM]
23 | NC(N)=N/N=C/c1ccc(OCc2ccc(Cl)cc2Cl)cc1 | 50.1 µM (active) | –
24 | CC(CN1CCCCC1)c1ccccc1 (centres undefined) | 11.2 µM (active) | –
25 | C[C@H](OC(=O)n1ccnc1)[C@@H]1O[C@@]2(C)CCC[C@@H]1O2 | – | 9.09% [at 0.501 µM]

Row | Structure (SMILES) | Potency | activity, negative = inhibition
26 | NS(=O)(=O)c1ccc(NC(=S)NC(=O)c2cccnc2)cc1 | 50.1 µM (active) | –
27 | CCCc1nnc(NC(=O)CCC(=O)NC2CC2)s1 | – | -1.79% [at 102 µM]
28 | CCOc1ccc(Nc2nc(Cl)nc(N3CCN(c4ccc(OC)cc4)CC3)n2)cc1 | 12.6 µM (active) | –
29 | Cc1ccc(Cl)cc1N1CCN(C(=O)c2cnc3c(-c4ccc(F)cc4)c(C)nn3c2C)CC1 | – | 7.75%
30 | Cc1ccc2cccc(NC(=O)c3cccc4ccccc34)c2n1 | – | 42.4%
31 | Cc1ccc(-c2nc(CS(=O)(=O)CC(=O)NCc3ccccc3Cl)c(C)o2)cc1 | – | -6.32%
32 | Clc1ccc(-n2nnnc2CN2CCCCC2)cc1Cl | – | 15.7%
33 | Cc1ccc(Cn2c(NC(=O)c3ccco3)nc3ccccc32)cc1 | – | 0.509%
34 | Cc1cccc(OCCCC(=O)Nc2sc3c(c2C(N)=O)CCC(C)C3)c1 (centres undefined) | – | -6.2%
35 | O=C(Nc1cccc(F)c1)NC1CCCCCCC1 | – | 76% [at 102 µM]
36 | CN(C(=O)CSc1nc2ccc(NC(=O)COc3ccccc3)cc2s1)c1ccccc1 | – | -35%
37 | COc1ccc(NC(=O)CN(C)C(=O)c2n[nH]c3ccccc23)cc1 | – | -20.6% [at 102 µM]
38 | C=CCNC(=S)N1CCc2[nH]c3ccccc3c2C1 | – | 0.317% [at 102 µM]
39 | COc1ccccc1N1CCN(CC(=O)Nc2ccnn2C2CCCC2)CC1 | – | 10.3% [at 2.33 µM]
40 | COc1ccc(-c2nc3c(c(SCC(=O)Nc4ccc(C(=O)O)cc4)n2)Cc2ccccc2O3)cc1 | 11.2 µM (active) | –
41 | CCc1ccccc1N(C)C(=O)C1CCCN(c2ncnc3onc(-c4ccc(F)cc4)c23)C1 (centres undefined) | – | -6.79%
42 | COc1cccc(-n2c(=S)sc3c(=O)n(-c4ccccc4OC)c(SCC4OCCO4)nc32)c1 | – | 13.6%
43 | CCCCCCC(=O)N(O)C1CC(=O)N(c2ccccc2)C1=O (centres undefined) | 0.794 µM (active) | –
44 | CC(=O)c1ccc(OCCN2CCOCC2)cc1 | 25.1 µM (active) | –
45 | CC(C)=C1SC(N2CCN(c3cccc(C)c3)CC2)=NC1=O | – | 10.3% [at 12.7 µM]
46 | C/C(CCC(=O)OC[C@H]1O[C@H](C#Cc2ccccc2)C=C[C@@H]1Oc1ccc(C)cc1)=N\OC[C@@H](O)[C@H]1O[C@@H]2OC(C)(C)O[C@@H]2[C@H]1O | 50.1 µM (active) | –
47 | COc1ccccc1Nc1nc(N)nc(N)c1S(=O)(=O)c1ccccc1 | – | 27.8%
48 | COc1ccc(S(=O)(=O)N2CCN(CC(=O)N3c4ccccc4CC3C)CC2)cc1OC (centres undefined) | 56.2 µM (active) | –
49 | COc1ccc(OC)c(CNC(=O)Cn2nc(C)c3c(C)n(-c4ccccc4)nc3c2=O)c1 | – | 0.0803%
